Experimental data published in article PMC5540273 (PLoS ONE, 2017).
Several values for one entry are separate records, joined by “and”; a condition that tells them apart may be missing. Equal entries are not always repeated. Where two headings read alike, the source gives them in different places.

Assays:
CHEK1 = details: concentration: 1 μM, replicates: in singlicate, n = 1
CHEK2 = details: concentration: 1 μM, replicates: in singlicate, n = 1
CIT = details: concentration: 1 μM, replicates: in singlicate, n = 1
CLK1 = details: concentration: 1 μM, replicates: in singlicate, n = 1
CLK2 = details: concentration: 1 μM, replicates: in singlicate; n = 1
CLK3 = details: concentration: 1 μM, replicates: in singlicate, n = 1
CLK4 = details: concentration: 1 μM, replicates: in singlicate, n = 1
CSF1R-autoinhibited = details: concentration: 1 μM, replicates: in singlicate, n = 1
CSF1R = details: concentration: 1 μM, replicates: in singlicate, n = 1
CSK = details: concentration: 1 μM, replicates: in singlicate, n = 1
CSNK1A1L = details: concentration: 1 μM, replicates: in singlicate, n = 1
CSNK1A1 = details: concentration: 1 μM, replicates: in singlicate, n = 1
CSNK1D = details: concentration: 1 μM, replicates: in singlicate, n = 1
CSNK1E = details: concentration: 1 μM, replicates: in singlicate; n = 1
CSNK1G1 = details: concentration: 1 μM, replicates: in singlicate, n = 1
CSNK1G2 = details: concentration: 1 μM, replicates: in singlicate, n = 1
CSNK1G3 = details: concentration: 1 μM, replicates: in singlicate, n = 1
CSNK2A1 = details: concentration: 1 μM, replicates: in singlicate; n = 1
CSNK2A2 = details: concentration: 1 μM, replicates: in singlicate, n = 1
CTK = test system: T1, CTK; details: concentration: 1 μM, replicates: in singlicate; n = 1
T1 construct: gene MATK
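Further: KINOMEscan kinase panel screen.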

SMILES: c1ccc(-c2n[nH]cc2-c2ccnc3ccccc23)nc1 [GW271431]
- %Inh (CHEK1): 5%
- %Inh (CHEK2): 0%
- %Inh (CIT): 41%
- %Inh (CLK1): 28%
- %Inh (CLK2): 7%
- %Inh (CLK3): 55%
- %Inh (CLK4): 20%
- %Inh (CSF1R-autoinhibited): 11%
- %Inh (CSF1R): 6%
- %Inh (CSK): 0%
- %Inh (CSNK1A1L): 19%
- %Inh (CSNK1A1): 38%
- %Inh (CSNK1D): 60%
- %Inh (CSNK1E): 69%
- %Inh (CSNK1G1): 20%
- %Inh (CSNK1G2): 0%
- %Inh (CSNK1G3): 24%
- %Inh (CSNK2A1): 0%
- %Inh (CSNK2A2): 23%
- %Inh (CTK): 0%

SMILES: COc1ccc(CNC(=O)NC2CCN(c3ccnc(Nc4ccc(OC)cc4)n3)C2)cc1 (stereo not drawn) [GSK1379727]
- %Inh (CHEK1): 0%
- %Inh (CHEK2): 27%
- %Inh (CIT): 19%
- %Inh (CLK1): 19%
- %Inh (CLK2): 0%
- %Inh (CLK3): 0%
- %Inh (CLK4): 14%
- %Inh (CSF1R-autoinhibited): 16%
- %Inh (CSF1R): 0%
- %Inh (CSK): 0%
- %Inh (CSNK1A1L): 5%
- %Inh (CSNK1A1): 0%
- %Inh (CSNK1D): 0%
- %Inh (CSNK1E): 8%
- %Inh (CSNK1G1): 0%
- %Inh (CSNK1G2): 0%
- %Inh (CSNK1G3): 8%
- %Inh (CSNK2A1): 7%
- %Inh (CSNK2A2): 0%
- %Inh (CTK): 0%

SMILES: O=C1Cc2cc(Nc3nc(NCc4cccc(S(=O)(=O)C(F)(F)F)c4)ncc3C(F)(F)F)ccc2N1
- %Inh (CHEK1): 0%
- %Inh (CHEK2): 0%
- %Inh (CIT): 0%
- %Inh (CLK1): 0%
- %Inh (CLK2): 0%
- %Inh (CLK3): 0%
- %Inh (CLK4): 0%
- %Inh (CSF1R-autoinhibited): 0%
- %Inh (CSF1R): 9%
- %Inh (CSK): 3%
- %Inh (CSNK1A1L): 0%
- %Inh (CSNK1A1): 12%
- %Inh (CSNK1D): 0%
- %Inh (CSNK1E): 0%
- %Inh (CSNK1G1): 11%
- %Inh (CSNK1G2): 0%
- %Inh (CSNK1G3): 0%
- %Inh (CSNK2A1): 12%
- %Inh (CSNK2A2): 5%
- %Inh (CTK): 5%

SMILES: CSc1ccc(-c2cc3ncnc(SCC(=O)O)c3s2)cc1
- %Inh (CHEK1): 0%
- %Inh (CHEK2): 2%
- %Inh (CIT): 1%
- %Inh (CLK1): 0%
- %Inh (CLK2): 0%
- %Inh (CLK3): 0%
- %Inh (CLK4): 0%
- %Inh (CSF1R-autoinhibited): 17%
- %Inh (CSF1R): 18%
- %Inh (CSK): 0%
- %Inh (CSNK1A1L): 11%
- %Inh (CSNK1A1): 21%
- %Inh (CSNK1D): 0%
- %Inh (CSNK1E): 0%
- %Inh (CSNK1G1): 1%
- %Inh (CSNK1G2): 0%
- %Inh (CSNK1G3): 0%
- %Inh (CSNK2A1): 22%
- %Inh (CSNK2A2): 17%
- %Inh (CTK): 14%

SMILES: CCCCCc1nc2c(N)ncnc2n1CCCCC [SKF-97255]
- %Inh (CHEK1): 0%
- %Inh (CHEK2): 0%
- %Inh (CIT): 9%
- %Inh (CLK1): 24%
- %Inh (CLK2): 14%
- %Inh (CLK3): 3%
- %Inh (CLK4): 17%
- %Inh (CSF1R-autoinhibited): 0%
- %Inh (CSF1R): 17%
- %Inh (CSK): 0%
- %Inh (CSNK1A1L): 0%
- %Inh (CSNK1A1): 14%
- %Inh (CSNK1D): 0%
- %Inh (CSNK1E): 3%
- %Inh (CSNK1G1): 0%
- %Inh (CSNK1G2): 0%
- %Inh (CSNK1G3): 6%
- %Inh (CSNK2A1): 0%
- %Inh (CSNK2A2): 28%
- %Inh (CTK): 0%

SMILES: COC(=O)Nc1nc2cc(Oc3ccc(NC(=O)Nc4cc(F)ccc4F)cc3)ccc2[nH]1.Cl [GW701424]
- %Inh (CHEK1): 0%
- %Inh (CHEK2): 21%
- %Inh (CIT): 99%
- %Inh (CLK1): 29%
- %Inh (CLK2): 0%
- %Inh (CLK3): 14%
- %Inh (CLK4): 40%
- %Inh (CSF1R-autoinhibited): 50%
- %Inh (CSF1R): 99.7%
- %Inh (CSK): 0%
- %Inh (CSNK1A1L): 13%
- %Inh (CSNK1A1): 0%
- %Inh (CSNK1D): 9%
- %Inh (CSNK1E): 26%
- %Inh (CSNK1G1): 0%
- %Inh (CSNK1G2): 0%
- %Inh (CSNK1G3): 21%
- %Inh (CSNK2A1): 0%
- %Inh (CSNK2A2): 6%
- %Inh (CTK): 0%

SMILES: COc1ccc(Nc2ncc(C#N)c(Nc3ccccc3C(N)=O)n2)cc1N1CCN(C)CC1.Cl [GSK1558669]
- %Inh (CHEK1): 100%
- %Inh (CHEK2): 78%
- %Inh (CIT): 69%
- %Inh (CLK1): 99.8%
- %Inh (CLK2): 99.3%
- %Inh (CLK3): 85%
- %Inh (CLK4): 99.7%
- %Inh (CSF1R-autoinhibited): 67%
- %Inh (CSF1R): 99.9%
- %Inh (CSK): 85%
- %Inh (CSNK1A1L): 97.3%
- %Inh (CSNK1A1): 82%
- %Inh (CSNK1D): 66%
- %Inh (CSNK1E): 78%
- %Inh (CSNK1G1): 50%
- %Inh (CSNK1G2): 0%
- %Inh (CSNK1G3): 27%
- %Inh (CSNK2A1): 99.7%
- %Inh (CSNK2A2): 99.9%
- %Inh (CTK): 56%

SMILES: CCc1nc(-c2cccc(C)c2)c(-c2ccnc(NCc3ccccc3)c2)s1
- %Inh (CHEK1): 0%
- %Inh (CHEK2): 10%
- %Inh (CIT): 29%
- %Inh (CLK1): 0%
- %Inh (CLK2): 11%
- %Inh (CLK3): 0%
- %Inh (CLK4): 0%
- %Inh (CSF1R-autoinhibited): 0%
- %Inh (CSF1R): 6%
- %Inh (CSK): 0%
- %Inh (CSNK1A1L): 11%
- %Inh (CSNK1A1): 8%
- %Inh (CSNK1D): 29%
- %Inh (CSNK1E): 8%
- %Inh (CSNK1G1): 0%
- %Inh (CSNK1G2): 0%
- %Inh (CSNK1G3): 0%
- %Inh (CSNK2A1): 0%
- %Inh (CSNK2A2): 0%
- %Inh (CTK): 17%

SMILES: CC(C)(CN)c1nc(-c2ccc(Cl)c(O)c2)c(-c2ccncc2)[nH]1.O=C(O)C(F)(F)F [SB-477794]
- %Inh (CHEK1; 1 µM): 20% and 10%
- %Inh (CHEK2; 1 µM): 41% and 59%
- %Inh (CIT; 1 µM): 100% and 99.4%
- %Inh (CLK1; 1 µM): 14% and 3%
- %Inh (CLK2): 0%
- %Inh (CLK3; 1 µM): 1% and 11%
- %Inh (CLK4; 1 µM): 6% and 11%
- %Inh (CSF1R-autoinhibited; 1 µM): 12% and 52%
- %Inh (CSF1R; 1 µM): 50% and 43%
- %Inh (CSK; 1 µM): 44% and 28%
- %Inh (CSNK1A1L; 1 µM): 85% and 81%
- %Inh (CSNK1A1; 1 µM): 96.3% and 93.8%
- %Inh (CSNK1D; 1 µM): 97% and 96.6%
- %Inh (CSNK1E): 99.6%
- %Inh (CSNK1G1; 1 µM): 0% and 5%
- %Inh (CSNK1G2; 1 µM): 0% and 7%
- %Inh (CSNK1G3; 1 µM): 22% and 14%
- %Inh (CSNK2A1): 0%
- %Inh (CSNK2A2; 1 µM): 11% and 0%
- %Inh (CTK): 0%
